Screens deposited in PubChem by several laboratories.
PTK2B oligo ant: Pyk2 (human) oligomerization antagonism. Q14289. Q293 cells, Pyk2 FERM NanoBiT luminescence; hits give low values. z-score (the deposit names both 25 µM and 10 µM). 99,000 compounds, 0.83% hits. AID 1347419;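 active = Z-score of -3 or lower, scaled per plate to the spread of control and sample wells; inactive = z-score above -3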;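 also: negative z-score means lost luminescence so less FERM oligomerization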
CYP2C19 inh: human CYP2C19 inhibition; P33261; inhibition, % at 5 µM; 96,000 compounds, 21% hits; CYP2C19 Supersomes, luciferin-H EGE luminescence, 30 min;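 active = CYP2C19 inhibition above a set limit at 5 µM in the primary screen, cut at about 50% in these data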;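 also: plate controls were negative control wells for no effect and 2.5 mM tranylcypromine positive control for full effect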
Target sequence (P33261 whole entry, looked up): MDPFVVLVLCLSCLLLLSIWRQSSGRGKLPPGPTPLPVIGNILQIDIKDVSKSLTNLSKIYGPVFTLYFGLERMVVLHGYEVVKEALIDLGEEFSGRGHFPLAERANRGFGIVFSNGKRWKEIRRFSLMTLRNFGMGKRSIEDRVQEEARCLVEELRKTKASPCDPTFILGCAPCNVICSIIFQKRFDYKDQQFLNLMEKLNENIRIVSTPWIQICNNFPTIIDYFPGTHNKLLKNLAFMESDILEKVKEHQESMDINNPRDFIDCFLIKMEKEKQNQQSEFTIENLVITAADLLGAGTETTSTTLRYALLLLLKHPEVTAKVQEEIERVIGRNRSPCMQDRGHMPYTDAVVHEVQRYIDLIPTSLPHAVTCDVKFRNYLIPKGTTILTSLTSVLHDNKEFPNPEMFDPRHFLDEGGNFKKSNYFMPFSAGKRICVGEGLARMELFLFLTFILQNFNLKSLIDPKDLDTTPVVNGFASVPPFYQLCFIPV
CYP2C19 act: activators of human cytochrome P450 2C19; AID 1025; recombinant CYP2C19, luciferin-H EGE luminescence; hits give high values; 0 = fully inhibited enzyme, 1 = untreated enzyme; P33261; 96,000 tested, under 10 active; activation factor at 5 µM;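 active = activation factor of at least 2 at 5 µM in the primary screen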;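 also: 0 = wells with 2.5 mM tranylcypromine and 1 = vehicle-only wells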
Cav32 inh: human Cav3.2 channel inhibition, primary screen. Cav3.2-expressing cells, Fluo-4 calcium fluorescence FDSS; hits give low values. B-score at 10 µM. 100,000 compounds, 4% hits. O95180;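 active = single-dose well whose peak fluorescence ratio is a statistical outlier from its plate by either plate-standardised score or position-corrected B-score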
CYP2C9 act: increases human cytochrome P450 2C9 activity; P11712; recombinant CYP2C9, luciferin-H conversion, luminescence; hits give high values; factor 1 = untreated enzyme, 0 = blocked; activation factor at 5 µM; 96,000 compounds, 1.4% hits;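 active = activation factor of 2 or more for CYP2C9 at a 5 µM dose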;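 also: 0 = sulfaphenazole-blocked wells and 1 = vehicle-only wells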
CYP2C9 inh: blocks human cytochrome P450 2C9. inhibition, % at 5 µM. 96,000 compounds, 20% hits. CYP2C9 Supersomes, luciferin-H conversion, luminescence. AID 777;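 active = blocking of liver enzyme CYP2C9 beyond about 50% at 5 µM, limit read from the data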
Active calls of the source: *; / = not tested or not shown. An excerpt weighted towards active compounds, which were near 27% of everything screened.

SMILES	PTK2B oligo ant	CYP2C19 inh	CYP2C19 act	Cav32 inh	CYP2C9 act	CYP2C9 inh
CC(=O)c1cc(CN2C(=O)c3ccccc3C2=O)cs1	1.6	96*	0	-0.4	0.8	20
Cc1cc(N2CCOCC2)nc(SCc2ccc(Cl)cc2Cl)n1	-1.1	48	0.5	-0.44	0.4	64*
COCC(C)n1c(C)cc(C(=O)CSc2ccc(NC(C)=O)cc2)c1C (centres undefined)	1.3	81*	0.2	0.066	1	2
O=S(=O)(c1ccc(N2CCCC2)nc1)N1CCOCC1	-0.48	-19	1.2	0.022	1.1	-7
O=C(COc1ccc(Cl)cc1)NCc1nnc(SCC(=O)NCCc2ccccc2)o1	0.02	0	1	-0.018	0.5	46
CC(=O)Nc1ccc(Sc2ncccc2C(=O)Nc2ccc(F)cc2)cn1	-0.43	-4	1	1.1	0.9	14
C=CCSc1nc2c(cc1C#N)CCC2	1.2	40	0.6	-0.11	0.9	9
CCCc1cc(=O)[nH]c(SCc2cc(Cl)ccc2OC(F)F)n1	-1.1	28	0.7	-2.5	0.4	60*
CCO[C@@H]1OC(C(=O)N2CCN(Cc3ccccc3)CC2)=C[C@H](c2csc3ccccc23)[C@H]1CCCO	/	/	/	-0.86	/	/
CCc1nnc(NC(=O)CSc2nnc(-c3c[nH]c4ccccc34)n2CC)s1	-1	24	0.8	-0.074	0.4	57*
Cc1ccc(S(=O)(=O)NC(=O)c2cccn2C)cc1	0.28	-13	1.1	0.51	0.9	6
CCC(=O)Nc1ccc(NC(=O)CSc2nnnn2-c2cccnc2)cc1C	1.6	1	1	0.57	1	5
O=C(CN1C(=O)CSc2ccccc21)Nc1ccccc1C(=O)N1CCOCC1	0.19	8	0.9	0.12	0.9	6
CC(=O)Nc1cc(S(=O)(=O)Nc2ccccc2C)c(C)cc1C	-0.27	51*	0.5	/	1.3	-32
CCOc1ccccc1NC(=O)CCCc1nc2ccccc2c(=O)[nH]1	-0.87	26	0.7	-1.2	0.9	9
Cn1nc(-c2ccccc2)c(C(=O)Nc2ccc(Cl)cc2)c1Cl	-0.22	63*	0.4	0.16	0.9	6
COc1ccc(CN2CC[C@H]3C=CC[C@@H](C(=O)NCCc4ccccc4)[C@H]3C2=O)cc1OC	/	/	/	0.18	/	/
CCC(C)(C)n1nnnc1CN(Cc1ccco1)Cc1cc2cc3c(cc2[nH]c1=O)OCO3	-0.22	31	0.7	0.99	0.9	10
CN1C(=O)C(C(=O)NC(C)(C)C)C2c3ccccc3OC13CCCCC23 (centres undefined)	0.18	58*	0.4	0.055	0.4	60*
O=C1c2ccccc2NC2CCCCCN12 (centres undefined)	0.2	/	/	0.73	/	/
CC1(C)Cc2noc(N)c2C(C)(C)N1O	0.63	/	/	0.64	/	/
CCOC(=O)c1ccc(NC(=O)COC)cc1	0.23	23	0.8	-0.22	0.8	16
CCc1ccc(C(C(=O)NCCOC)N(C(=O)Cn2nnc3ccccc32)c2cccnc2)cc1 (centres undefined)	0.06	/	/	0.84	/	/
CSc1nc(C)cc(-c2cc(C(=O)Nc3ccccc3)on2)n1	/	/	/	-1.4	/	/
CS(=O)(=O)N1CCC(C(=O)NCc2ccc(F)cc2Cl)CC1	0.14	2	1	1.5	1	-5
SMILES	PTK2B oligo ant	CYP2C19 inh	CYP2C19 act	Cav32 inh	CYP2C9 act	CYP2C9 inh
COc1ccc(N=c2oc3c(OC)cccc3cc2C(=O)NCc2ccco2)c(OC)c1	-0.69	30	0.7	-2.4	0.5	54*
COc1cc(OC)cc(C(=O)N2CCN(c3ncccn3)CC2)c1	0.97	44	0.6	0.013	0.7	31
CCOc1ccc(OCC)c(S(=O)(=O)N2CCCCC2)c1	-1.1	81*	0.2	0.029	0.6	40
O=C(COC(=O)C1(c2ccc(F)cc2)CCCC1)NC1CC1	0.45	55*	0.4	1.1	0.8	17
Cc1nc(CC(=O)N2CCN(c3cccc(C)c3C)CC2)cs1	0.28	84*	0.2	/	1.3	-30
COC(=O)C1=C(C)NC(C)=C(C(=O)OC)C1C(=O)OCC(=O)N1c2ccccc2CC1C (centres undefined)	-0.4	86*	0.1	1.1	0.1	93*
CCOCC(=O)Nc1ccc(S(=O)(=O)N2CCOCC2)cc1	3	6	0.9	0.049	0.9	11
CC(C)(C)NC(=S)Nc1ccc(Br)cc1	3	33	0.7	0.11	1	-2
O=C(NCCN1CCN(c2ccccc2)CC1)c1cccn2c(=O)c3cc(Cl)ccc3nc12	0.63	39	0.6	-1.3	0.4	64*
CCCCCCN1C(=O)C(O)=C(C(C)=O)C1c1ccc(Cl)cc1 (centres undefined)	-0.39	20	0.8	-7.8*	0.2	75*
N#CCCCn1c(-c2ccccc2)noc1=O	1.9	22	0.8	0.78	1.2	-18
Cn1c(SC/C=C/c2ccccc2)nnc1-c1ccco1	-0.02	/	/	0.62	/	/
CC(C)COc1nc2ccccc2c(=O)n1OCC(=O)O	-0.03	41	0.6	/	0.8	22
COc1ccc(S(=O)(=O)N2CCSC2c2ccc(OC)c(OC)c2)cc1 (centres undefined)	0.74	63*	0.4	-0.98	2*	-96
CCOC(=O)/C=c1\s/c(=C\c2c(OCC)ccc3ccccc23)c(=O)n1CC(=O)NCC1CCCO1 (centres undefined)	-1.9	93*	0.1	-6.4*	0.3	70*
Cc1cc(C)c2c(CC(=O)N(CCC#N)Cc3cccnc3)coc2c1	0.83	51*	0.5	/	1.3	-25
CCN(CC(=O)NCc1ccc(F)cc1)CC(O)COCc1cccc(OC)c1 (centres undefined)	1.4	67*	0.3	-0.062	0.3	67*
Cc1ccc(/C(CSc2nccn2-c2ncc(C(F)(F)F)cc2Cl)=N\O)cc1	-0.5	56*	0.4	-6.2*	0.5	52*
COc1cccc(Oc2cn[nH]c2-c2ccc(O)cc2O)c1	-2.5	98*	0	-2.7	0	97*
O=[N+]([O-])c1cccc(/C=N/Nc2cc(Cl)nc(-c3ccccc3)n2)c1	-2.3	4	1	-0.1	0.8	18
CC(C)c1nc(N2CCCC2)c(C#N)c2c1CCCC2	0.25	54*	0.5	-0.26	0.5	55*
O=[N+]([O-])c1ccc(N/N=C/c2c[nH]c3ccccc23)cc1	-0.91	14	0.9	-0.17	0.4	58*
CC(CN1CCOCC1)C(=O)O (centres undefined)	0.61	/	/	1.1	/	/
Cn1c(CNc2ccc(Cl)cc2)nnc1SCCN1CCCCC1	-0.47	/	/	0.52	/	/
NS(=O)(=O)c1ccc(CCNC2CC(=O)N(Cc3ccccc3)C2=O)cc1 (centres undefined)	-0.33	-7	1.1	0.022	0.9	11
O=C(O)c1cc(-c2ccccc2Cl)n[nH]1	0.35	-9	1.1	0.24	1.1	-9
O=C(Nc1ccc(Oc2cccc3ccccc23)cc1)c1ccco1	-0.48	40	0.6	-2.2	1.4	-37
